B1: ENSMUSG00000043670.167|Diras1 (ssRNA)
RNA: GGGAGUUCUACAGUCCGACGAUCGCUUCGAUAUCCGCAUGCUAGGUUUGGGGUGCUGAGGGUGGGGUGCCCAGCUGAGAGUCUAUCAGCAAAGUCCCUGUGUGCGGUGAUAGGACUAGUGGCUGCUGCCCUAGGGCUCUGACAGAAUCUGAGCCUCUUUGCUGGUCAUGUGUACUCUGGAGACUGUCCCCCAUGUCUGCCCUGAGUUACGGAGCCCCUGUGGUAUCUGCGAGACUGUCCAGGAGACUUGAGUGGCUCCUGGGCCUGUGUCCCACCCAGAUGAGGGUGACUUAGAAUUCUGUGUCUCUUGCGGUCGCACUAGUGUGGAAUUCUCGGGUGUCAAGG
B2: ENSMUSG00000042529.74|Kcnj12 (ssRNA)
RNA: GGGAGUUCUACAGUCCGACGAUCGCUUCGAUAUCCGCAUGCUAACUUGGGCAAGACUGUUUACAAACAAAAACAAACAAACAAACAAUCAAAAAAAAAACCCACCCCACAAAACACAAGAAAACAUUAACAGGUGGUUCAAUUUUUAAAAUUCCUGGUGUGGGGACAGUUGGAAUUCUACUCAGCGCUGCCAGGCAAGCAGCUGGACGGAGAACCCUGAGGGUUCUCAGAGGUCUGUUUUCUCCCUCACGUGGGCCAGGGCCUUAAGCGAGUUGUCAUGCUUAAGGAUGAAUCAGGCUGCUUGCUCUUGCGGUCGCACUAGUGUGGAAUUCUCGGGUGUCAAGG
B3: ENSMUSG00000032194.238|Kank2 (ssRNA)
RNA: GGGAGUUCUACAGUCCGACGAUCGCUUCGAUAUCCGCAUGCUAAAACCUCAGCAGGGCAGCAUUGAGACUCAUGGACUAAAGGAAAGUGUUCACUCUUCUAGACAAGUGGGUCUCUUGGUUUGAUGGAGUCUUACUCCGCUUGAGUUUUGUAGAAGGGGUUUGUCUAAGGCAUAGAGGCUUGGUUGGCAUAAGAAAAUAAGAUGGACAGAUGGAUGGGUGGAUGGAUGGAUGGCUGAUUGAGUGGGUGGGUGGGUGGAUGGAUGCAUAAAUGAAUAGAUGGAUGGAUGAAUGAACAGAUAGAUCUCUUGCGGUCGCACUAGUGUGGAAUUCUCGGGUGUCAAGG
B4: ENSMUSG00000028439.2|Fam219a|50:54;256:260 (ssRNA)
RNA: GGGAGUUCUACAGUCCGACGAUCGCUUCGAUAUCCGCAUGCUAGACGAGGACCUAGAUCUCAUCCCCCCCAAGUCUGUGAACCCCACCUGCAACACAUGUCAGGCCACUUCCUCCACCGCCUGCCACAUUCAGUAGUGGGCGGGGUCGCCGCGGUGCACGGGGCGCUGACCUGGGCCCGGUGGGAUGCAGCAGGAGAGACCCCUACCCUGCUGGUCCACUGGUCCCCAGCCCCGCGCCUCUUAGAGCCGCCAACCUCGUAACAGUCAUUGCUUCCUCCUAUGGUAGGACGUGUACCUCACACACUCUUGCGGUCGCACUAGUGUGGAAUUCUCGGGUGUCAAGG
B5: ENSMUSG00000058297.541|Spock2|207:211 (ssRNA)
RNA: GGGAGUUCUACAGUCCGACGAUCGCUUCGAUAUCCGCAUGCUAUUUUGAUAUCGGCUCCCCAAAGCCCAAGCCCACAGCCCUAGGAGAGAACCAGGGGCCCAUCUUUGACACCUGGGCCAUCACGAGCCCUCCCGCCUGCAGUUGUCCUAGGGAAAGACCUGGGGGUGCAAAAGGAGAUUCAAGACAUCCGUACCAAGUCAGGCAGAGCUACCCGCUUCUCAGCCCGUGUCCCACUUAAAACCGUCCGAACACAAAUCACUGAGCUUAGAGUUAAACAUUGUGGUCAAGUGCUUGGGUUCCGUCUCUUGCGGUCGCACUAGUGUGGAAUUCUCGGGUGUCAAGG
B6: ENSMUSG00000058297.519|Spock2 (ssRNA)
RNA: GGGAGUUCUACAGUCCGACGAUCGCUUCGAUAUCCGCAUGCUACACAGGAGUCGUGACCACGUGUGAUGGGUGGGCACAGGUCUGCCUUGCUCCAGCCCCCUCCCUUGGUUUCUGUUGGUACCCAUUUGGCUUUUAUCUGCUUUCUGCUUCACCACUAAGUGCGUAGGUGGGGUCUUUUGAUAUCGGCUCCCCAAAGCCCAAGCCCACAGCCCUAGGAGAGAACCAGGGGCCCAUCUUUGACACCUGGGCCAUCACGAGCCCUCCCGCCUGCAGUUGUCCUAGGGAAAGACCUGGGGGUGCAACUCUUGCGGUCGCACUAGUGUGGAAUUCUCGGGUGUCAAGG
B7: ENSMUSG00000061578.447|Ksr2 (ssRNA)
RNA: GGGAGUUCUACAGUCCGACGAUCGCUUCGAUAUCCGCAUGCUAUUUCAGAGGGGAUAGUUCCUUCUAACCUUGUACUGGGACAUCAUCUAUGUCCCCAUCCCCAGAGCUGAAUUAGAGACACCAAGUAGCCUCUUGGGUUGUUUUGUGGGGUGUUCCCCUUGCUGGUCAAAGGAGUGGAAAGCCACCUUGCUGUAAAUGCUCUUGUUUUCUGUAGCAAUCUUGAACUCUUUUUUUUUUUUGUUCGUUUGUUUGUUUGUUUGUUUGUUUGUUUUUUCAAGACAGGGUUUUUCUGUAUAGCCCUGCUCUUGCGGUCGCACUAGUGUGGAAUUCUCGGGUGUCAAGG
B8: ENSMUSG00000031028.308|Tub (ssRNA)
RNA: GGGAGUUCUACAGUCCGACGAUCGCUUCGAUAUCCGCAUGCUAGAACCCUCAGCGAGGUAGCCUUUGUUUACAGUCUAGUUUCUAGAGGGCAGUAGGACUUCCAUGCUGGGGCUGGCCUAUCUCCUGAUGAAAGAUUACAGUGCCAUCUCCUUCCCAUAGUUCUGUGUCUGCCCUCCCUCCCUGACUUUAUAGGGAGAAAUCUCCUGACAUUAGAGGUGAUAGAAACCAGAGCUUUAGUCUAGUCAGGCUGUUUCUCUGGGUUGACAAGUUUAAGGUUGAACAGGCUGAUUUCUGGAAUCUCACUCUUGCGGUCGCACUAGUGUGGAAUUCUCGGGUGUCAAGG
B9: ENSMUSG00000029028.135|Lrrc47 (ssRNA)
RNA: GGGAGUUCUACAGUCCGACGAUCGCUUCGAUAUCCGCAUGCUAAGGCAUUCUAUUGAACAGUAUUUAUUUUUCUACAACAUGUUAAUAGAAUUUUUUUUUAAAUCAGCUGUGCAUAGACAGUUGAGAACAUCAUGUUGUGAGUGUAAUCUUCUUAGAGCUUGUUUCCAGGCACCGUGCUGCCGCCAUGCUCCCAGGGCAGCAUCUGCCUUCCACGGCUGUGCUUGGAACUGUAGUGCUGGUCGUUGUUGGCACAUCUGCGCCUUGGCCAAGGAAGUUAUCUAUGUCCGUGUAGUCCUUUGUAGCUCUUGCGGUCGCACUAGUGUGGAAUUCUCGGGUGUCAAGG

Whole data set: some 9,900 sequences, median “r (bound/input frequency ratio)” near 0.7, cut for the highest 2% near 6.5. The entries come from a sample that favours the highest values as a whole.

The target in this assay is TDP-43 (Homo sapiens, UniProt Q13148 1-414). Put plainly: RNA Bind-n-Seq with designed 260-mer pool; 25 mM Tris-HCl, 150 mM KCl, 3 mM MgCl2, BSA (printed 500 mg/mL), 20 units/mL SUPERase IN; pH not stated; 500 nM RNA pool, 1 h, 4 C; TDP-43 5, 50, 500 nM; high values mean tight binding. The note with it: protein: recombinant; tags: SBP (GST cleaved off with PreScission; pGEX-GST-SBP). The gist of the method: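 Duplicate measurements used two independent batches of recombinant SBP-tagged TDP-43, which was captured on streptavidin beads at 5, 50 or 500 nM. The beads were incubated with 500 nM of an in vitro-transcribed 260-nt 3′ UTR oligo pool for 1 h at 4 °C in 25 mM Tris-HCl, 150 mM KCl, 3 mM MgCl2, BSA and SUPERase IN. After washing, biotin elution, reverse transcription, PCR amplification and sequencing, binding was expressed as R: each oligo's normalized read abundance in the bound sample over its abundance in input.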
TDP-43, sequence (Q13148 whole entry): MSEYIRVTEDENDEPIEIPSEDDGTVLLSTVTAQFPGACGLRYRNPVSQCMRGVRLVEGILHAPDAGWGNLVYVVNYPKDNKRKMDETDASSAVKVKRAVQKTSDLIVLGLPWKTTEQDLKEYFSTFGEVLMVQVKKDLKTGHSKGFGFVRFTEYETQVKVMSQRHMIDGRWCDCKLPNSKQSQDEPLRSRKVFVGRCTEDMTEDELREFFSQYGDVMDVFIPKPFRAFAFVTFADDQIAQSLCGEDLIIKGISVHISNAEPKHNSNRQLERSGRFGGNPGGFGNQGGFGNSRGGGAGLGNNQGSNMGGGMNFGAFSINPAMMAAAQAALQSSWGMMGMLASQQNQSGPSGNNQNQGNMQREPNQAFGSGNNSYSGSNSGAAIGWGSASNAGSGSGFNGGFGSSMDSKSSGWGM
As for B1, the binding signal was 1.03 R (bound/input frequency ratio).

Consider B2, for which the binding signal is 1.56 R (bound/input frequency ratio).

Take B3: the binding signal is 0.95 R (bound/input frequency ratio).

B4: the binding signal is 0.757 R (bound/input frequency ratio).

Take B5: the binding signal is 0.821 R (bound/input frequency ratio).

For B6, the binding signal was 0.833 R (bound/input frequency ratio).

For B7, the binding signal is 2.55 R (bound/input frequency ratio).

On to B8, for which the binding signal is 0.194 R (bound/input frequency ratio).

Consider B9, for which the binding signal was 0.359 R (bound/input frequency ratio).
